Assay results taken from PubChem BioAssay (NCATS).
Inconclusive results are not listed. Active and inactive are the calls of the source. Calls follow the shape of the dose curve; as a rule, active = well fitted inhibition curve with a large enough effect; inconclusive = small, poorly fitted or top-dose-only effect; inactive = flat fitted curve, though single readings scatter.

The compounds below were run on NIH3T3 (assay: qHTS assay to identify novel small-molecules to repurpose for Merkel cell carcinoma treatment (AID 1296009; also: nearly all actives have a fitted effect of over 60% in size)). Conditions: MCC and control cell lines, CellTiter-Glo viability, 72 h; at 44.8 µM (top of the series) unless noted.
Text: MCC is a rare and aggressive neuroendocrine skin cancer with limited treatment options. Approximately 80% of MCCs have the Merkel cell polyomavirus (MCPyV) DNA integrated into the host genome (virus-positive: VP-MCC) and viral oncogenes drive oncogenesis. The remaining MCCs are virus-negative (VN-MCC) and are caused by UV mutagenesis. To identify novel treatments for VP-MCC and/or VN-MCC we screened three VP-MCC cell lines (WAGA, MKL-1, MKL-2), three VN-MCC cell lines (MCC-13, MCC-26, UISO), and four immortalized, non-transformed control cell lines (HaCaT, HEK293T, CRL7250, NIH-3T3) against ~2,400 compounds in the NCGC Pharmaceutical Collection (NPC) and ~1,900 compounds in the Mechanism Interrogation PlatE (MiPE). Using cell viability as a readout (CellTiter-Glo assay) we found both overlapping and distinct drugs that can be repurposed for the treatment of VP-MCC and VN-MCC.
A high-throughput screen was conducted in 1536-well white flat bottom plates (Corning) on a Kalypsys robotic system. Cell lines WAGA, MKL-1, MKL-2, MCC-13, MCC-26, UISO, HaCaT, HEK293T, CRL7250, and NIH-3T3 were screened against 2 small molecule annotated drug libraries NPC and MIPE in dose response (8 and 11 pt. respectively) measuring cell viability after 72 hours of incubation. […] A 1,536 pintool (Kalypsys) was used to transfer 23 nL of compound in DMSO to the 1,536-well assay plates. After 72 hr incubation at 37 degree celsius, 2.5 uL of CellTiter-Glo (Promega) was dispensed into each well using a BiorapTR. Plates were incubated at room temperature for 10 min, transferred to a ViewLux (PerkinElmer) and the luminescence was recorded using an exposure time of 2 seconds. Relative luminescence units (RLUs) were normalized to in-plate controls (no cells as a positive (cytotoxicity) control, DMSO as negative control) and the normalized data was processed using NCATS in-house software.

| SMILES | outcome |
| --- | --- |
| C[C@@H]1C[C@H]2OC(=O)[C@@]3(C)CCC[C@](C)(C23)[C@@]1(O)CCC1=CC(=O)OC1O (stereo not given in full) | inactive |
| O=C(/C=C/C=C/c1ccc2c(c1)OCO2)N1CCCCC1 | inactive |
| Cc1ccccc1-c1cc(N2CCN(C)CC2)ncc1N(C)C(=O)C(C)(C)c1cc(C(F)(F)F)cc(C(F)(F)F)c1 | inactive |
| C/C=C/C1OC2=C(C(=O)OC2(C)O)C(O)C1O (stereo not given) | inactive |
| CC(=O)OC1C(CO)OC(O[C@H]2[C@H](OC(=O)[C@]34CCC(C)(C)C[C@H]3C3=CCC5[C@@]6(C)CC[C@H](O[C@@H]7O[C@H](C(=O)O)[C@@H](O)[C@H](O[C@@H]8OC[C@@H](O)[C@H](O)[C@H]8O)[C@H]7O[C@@H]7O[C@H](CO)[C@H](O)[C@H](O)[C@H]7O)[C@@](C)(C=O)C6CC[C@@]5(C)[C@]3(C)C[C@H]4O)O[C@H](C)[C@H](OC3OC(C)C(OC4OCC(O)C(O)C4O)C(O)C3O)[C@@H]2O)C(O)C1O (stereo not given in full) | inactive [at 9.27 µM] |
| COc1cc(C(=O)OC[C@H]2O[C@@H](OC(C)(C)C(=O)O)[C@H](O)[C@@H](O)[C@@H]2O)cc(OC)c1O | inactive [at 17.4 µM] |
| COc1cnc(-n2cnc(C)n2)c2[nH]cc(C(=O)C(=O)N3CCN(C(=O)c4ccccc4)CC3)c12 | inactive |
| C=C[C@H]1[C@H](O[C@@H]2O[C@H](CO)[C@@H](O)[C@H](OC(=O)/C=C/c3ccc(O)c(OC)c3)[C@H]2O)OC=C2C(=O)OCC[C@]21O | inactive [at 17.4 µM] |
| CC(/C=C/C=C(\C)C(=O)O[C@@H]1O[C@H](CO[C@@H]2O[C@H](CO)[C@@H](O)[C@H](O)[C@H]2O)[C@@H](O)[C@H](O)[C@H]1O)=C\C=C\C=C(C)\C=C\C=C(/C)C(=O)O[C@@H]1C[C@](O)(C(=O)O)C[C@@H](O)[C@H]1OC(=O)/C=C/c1ccc(O)c(O)c1 | inactive [at 9.27 µM] |
| C=C[C@@]1(C)CCC2=C([C@H]1OC(C)=O)[C@H](OC(C)=O)CC1[C@](C)(C(=O)OC)CC[C@H](OC(C)=O)[C@]21C (stereo not given in full) | inactive [at 17.4 µM] |
| CCOC(=O)c1ccc(NC2CCCCC2)c(N)c1 | inactive |
| CCC1(O)CC2c3cc(OC)c(OC)cc3CCN2CC1CC(C)C (stereo not given) | inactive |
| C[C@H]1[C@H](C)C[C@@H](C(=O)O)C2CC[C@]3(C)C(=CC[C@@H]4[C@@]5(C)CC[C@H](O)C(C)(C)[C@@H]5CC[C@]43C)[C@@H]21 (stereo not given in full) | inactive |
| OC[C@@]1(O)CO[C@@H](OC[C@H]2O[C@@H](Oc3ccccc3)[C@H](O)[C@@H](O)[C@@H]2O)[C@@H]1O | inactive |
| CC(C)[C@@](O)(c1ccc2cc(OC(F)F)c(OC(F)F)cc2c1)c1cn[nH]n1 | inactive |
| CSCC1OC(n2cnc3c(=O)[nH]cnc32)C(O)C1O (stereo not given) | inactive |
| Cc1ccccc1N1CCN(S(=O)(=O)C[C@]23CC[C@H](C[C@@H]2NC(=O)[C@@H](N)CCS(C)(=O)=O)C3(C)C)CC1 | inactive |
| O=C(COCC(=O)N1CCN(C(c2ccccc2)c2ccccc2)CC1)Nc1ccc(Cl)cc1C(=O)O | inactive |
| COc1ccc(CCC(=O)c2c(O)cc(O[C@@H]3O[C@H](CO)[C@@H](O)[C@H](O)[C@H]3O[C@@H]3O[C@@H](C)[C@H](O)[C@@H](O)[C@H]3O)cc2O)cc1O | inactive |
| C=C1CC23CC1CCC2C12OC(=O)C(C)(C(O)C(O)C1O)C2C3C(=O)O (stereo not given) | inactive |

| SMILES | outcome |
| --- | --- |
| O=C(/C=C/N1C[C@@H]2C[C@@H]1CN2c1ccccn1)c1ccccc1O | inactive |
| CC(C)CC[C@@H](O)[C@](C)(O)[C@H]1CC[C@@]2(O)C3=CC(=O)[C@@H]4C[C@@H](O)[C@@H](O)C[C@]4(C)[C@H]3CC[C@]12C | inactive |
| CC[C@H](NC(=O)c1c(O)c(-c2ccccc2)nc2ccccc12)c1ccccc1 | inactive |
| C[C@@H]1O[C@@H](O[C@@H]2[C@@H](O)[C@H](O[C@@H]3[C@@H](O)[C@@H](O)[C@H](O[C@H]4[C@H](OC(=O)[C@]56CCC(C)(C)C[C@H]5C5=CCC7[C@@]8(C)C[C@H](O)[C@H](O[C@@H]9O[C@H](C(=O)O)[C@@H](O)[C@H](O)[C@H]9O)[C@@](C)(CO)C8[C@H](O)C[C@@]7(C)[C@]5(C)C[C@H]6O)O[C@@H](CO)[C@@H]4O)O[C@H]3C)OC[C@H]2O)[C@H](O)[C@H](O)[C@H]1O (stereo not given in full) | inactive [at 9.27 µM] |
| C/C=C/C=C/C(O)=C1/C(=O)[C@]2(C)C(=O)[C@@](C)(O)[C@H]1[C@H]([C@@]1(C)OC(=O)C(C)=C1O)[C@H]2C(=O)CC/C=C/C | inactive [at 17.4 µM] |
| O=C(/C=C/c1ccc(O)c(O)c1)O[C@H]1[C@H](OC2CCCCC2O)O[C@H](CO)[C@@H](O)[C@@H]1O (stereo not given in full) | inactive [at 17.4 µM] |
| CO[C@H]1c2cc(C(C)C)c(O)c(O)c2[C@@]23CCCC(C)(C)C2[C@@H]1OC3=O (stereo not given in full) | inactive |
| CC1=CC[C@@]2(C)CC[C@@](O)(C(C)C)[C@@H]2[C@@H](O)C1 | inactive |
| C[C@]1(OC(=O)/C=C/c2ccccc2)C[C@@H](O)[C@]2(O)C=CO[C@@H](O[C@@H]3O[C@H](CO)[C@@H](O)[C@H](O)[C@H]3O)[C@@H]21 | inactive [at 17.4 µM] |
| N#Cc1ccc(C2CCCc3cncn32)cc1 (stereo not given) | inactive [at 17.4 µM] |
| CC1=C2C[C@@]3(C)[C@@H](CCC[C@@H]3C)C[C@@]2(O)OC1=O | inactive |
| NC(=O)[C@H](Cc1ccccc1)NC(=O)[C@H](CCCN=C(N)N)NC(=O)C12CC3CC(CC(C3)C1)C2 | inactive [at 9.27 µM] |
| NC(=O)[C@@H]1CC[C@H](c2ccc(OCc3ccccc3F)cc2)N1 | inactive |
| C=C(C)C1CCC2(C(=O)OC3OC(COC4OC(CO)C(O)C(O)C4O)C(OC4OC(C)C(O)C(O)C4O)C(O)C3O)CCC3(C(=O)O)C(CCC4C5(C)CCC(=O)C(C)(C)C5CCC43C)C12 (stereo not given) | inactive [at 9.27 µM] |
| CC(O)C(=O)/C=C/C=C/C(=O)OC1C=C2COC(=O)C2(O)C2(C)CCCC(C)(C)C12 (stereo not given) | inactive [at 17.4 µM] |
| COc1ccc(S(=O)(=O)Nc2nc(-c3cccc([N+](=O)[O-])c3)cs2)cc1OC | inactive |
| C/C=C/C=C/C=C/C(=O)O[C@@H]1C=C(CO)[C@](O)(CO)[C@@]2(C)CCCC(C)(C)[C@H]12 | inactive |
| C=C1C(O)CCC2(C)CC3(OC)OC(=O)C(C)=C3CC12 (stereo not given) | inactive |
| C[C@@H]1O[C@@H](O[C@H]2[C@H](OC(=O)[C@]34CCC(C)(C)C[C@H]3C3=CCC5[C@@]6(C)C[C@@H](O)[C@@H](O)[C@@](C)(CO)C6[C@H](O)C[C@@]5(C)[C@]3(C)CC4)OC[C@H](O)[C@@H]2O)[C@H](O)[C@H](O)[C@H]1O[C@@H]1OC[C@@H](O)[C@H](O[C@H]2O[C@H](C)[C@@H](O)[C@H](O)[C@@H]2O)[C@H]1O (stereo not given in full) | inactive [at 9.27 µM] |
| CC(C)=C1CC2C(CCC2(C)O)C(C)(O)CC1=O (stereo not given) | inactive |
